# Compounds with a hit are over-represented: about 2.8% of the library has one in this group of screens.
# TGFb inhibitor: inhibitors of TGF-b signaling | HepG2 CAGA-GFP TGF-b/SMAD3 reporter, GFP fluorescence, 18 h; TGF-beta stimulated, 500 pg/mL final | Potency, µM (highest dose often 46.1 µM), for the others: top-dose activity, negative = inhibition, actives largely listed as inhibitors | actives 1.2% (n = 410,000); further: potency means the concentration at half of the fitted maximal effect; on the % scale 0 is the no-effect control and ±100 the full control effect; nearly all actives have a fitted effect of over 65% in size
#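 Inhibition was scored as loss of TGF-beta-induced (500 pg/mL final, 18 hours, 37 degrees C) GFP in HEPG2 cells carrying a CAGA-GFP reporter, in DMEM with 1% FBS. Well GFP was summed per cell; Activity was normalised to unstimulated and stimulated DMSO wells, then concentration-response fitting.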
# Six1-Eya2 inh: Six1/Eya2 interaction inhibition; actives 0.56% (n = 360,000); Q15475+O00167; AID 651725; AlphaScreen GST-Six1/His-Eya2 binding, biochemical; stronger effect = lower value; activity change, % (concentration not given with the values); in the data active means activity change below about -65%; inconclusive means mostly about -30% to -63%; further: on the % scale 0 is the no-effect control and ±100 the full control effect
#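 AlphaScreen with GST-Six1 and His-Eya2 (5X mix: 250 nM and 500 nM), glutathione donor and nickel acceptor beads; buffer 50 mM Tris pH 8.0, 300 mM NaCl, 1 mM TCEP; 1 h at 37 C in the dark.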
# ATXN2 expr inh: ATXN2 expression inhibition. actives 0.72% (n = 360,000). AID 1745845. HEK-293 ATXN2-luciferase reporter, luminescence, 24 h. Potency, µM (top dose mostly 57 µM), for the others: at the highest dose activity change, negative = inhibition, actives largely listed as inhibitors; further: potency means the concentration at half of the fitted maximal effect; on the % scale 0 is the no-effect control and ±100 the full control effect; nearly all actives have a fitted effect of over 55% in size
#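 ATXN2-luciferase reporter cells (luciferase flanked by upstream and downstream ATXN2 gene portions) were treated 24 h at 37 °C with compounds at up to 57 uM. SteadyGlo luminescence gave expression; GF-AFC fluorescence gave viability.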
# CtBP-E1A blk: blocks the CtBP interaction with E1A; AlphaScreen GST-E1A/His-CtBP binding, 1536-well; stronger effect = lower value; activity change, % (concentration not given with the values); actives 0.49% (n = 340,000); in the data active means activity change below about -65%; inconclusive means mostly about -30% to -63%; further: on the % scale 0 is the no-effect control and ±100 the full control effect
#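 In 5 uL wells, 23 nL compound meets equimolar GST-E1A and His-CtBP (5X stock 125 nM each) for 2 h, 37 °C. Beads (5X, 50 ug/mL) then 1 h, 37 °C, dark.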
# S2 tox: viability counter-screen for ATXN expression inhibitors; S2 cells (HEK-293 line with an ATXN2-luciferase reporter) viability, CellTiter-Fluor protease fluorescence, 24 h; AID 651635; actives 0.49% (n = 400,000); Potency, µM (titrated, usually from 56.7 µM), actives largely listed as cytotoxic; further: potency means the concentration at half of the fitted maximal effect; nearly all actives have a fitted effect of over 40% in size
# HepG2 tox: kills HepG2 cells in TGF-b inhibitor counter-screen; actives 0.76% (n = 410,000); HepG2 CAGA-GFP viability, ATP luminescence, 18 h; Potency, µM (top dose mostly 46.1 µM), for inactives: at the top dose activity change, negative = cytotoxicity, usual class: cytotoxic; AID 588856; further: potency means the concentration at half of the fitted maximal effect
#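 HepG2 CAGA-GFP cells (1000/well, DMEM with 1% FBS) received compound, then TGF-beta at 500 pg/mL final, and were incubated 18 hours at 37 degrees C. Viability was read by CellTiter-Glo luminescence. Media-only wells were set as complete cell-killing and DMSO as no toxicity.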
# * hit, by the source's call; i = inactive; u = inconclusive; x = not tested or not shown. Unless noted, the call rests on the fitted dose curve; in most records, active means well fitted curve in the direction sought with a large enough effect; inconclusive means small, poorly fitted or top-dose-only effect, or another doubt; inactive means no such curve, though single readings can be large; an effect the other way counts as inactive or inconclusive.
SMILES,TGFb inhibitor,Six1-Eya2 inh,ATXN2 expr inh,CtBP-E1A blk,S2 tox,HepG2 tox
COc1ccc(OCCn2c(=N)n(CCO)c3ccccc32)cc1,-10%,-2,-17%,6,i,-25%
COc1cc(N(C)C)ccc1C=c1c2ccccc2n2c1cc(-c1ccccc1)[n+]2C,3.5µM*,-80*,12µM*,-80*,12µM*,-61%
CCC(=O)NC(c1cccs1)c1cc([N+](=O)[O-])c2cccnc2c1O (configuration not stated),u,-85*,u,-83*,u,-47%
COC(=O)c1ccccc1Nc1ccccc1,0%,39,-5%,44,u,-2%
Cc1ccc2nc(N(CCCN(C)C)C(=O)c3ccco3)sc2c1,-9%,-1,-18%,-19,u,-25%
O=C(NCc1ccc2c(c1)CCN2C(=O)c1ccc(F)cc1)c1ccco1,-2%,x,x,x,x,-3%
O=C(NNC(=O)c1cccs1)c1ccccn1,1%,-74*,x,u,i,-13%
O=C(NCCc1ccc(Cl)cc1)c1ccc2c(c1)N(Cc1ccc(F)cc1Cl)C(=O)CS2,0%,x,0%,x,x,-45%
C/C(CC1CC2=C(CC1(C)C)C(C)(C)CCC2)=N\NC(N)=S (configuration not stated),7.9µM*,-2,u,0,x,11µM*
O=C(CO)[C@@H](O)[C@H](O)[C@@H](O)CO,x,x,2%,x,i,x
CCCn1c2ccccc2c2cnn(CC(=O)N3CCN(c4ccccc4F)CC3)c(=O)c21,u,x,x,x,x,-15%
c1ccc2nc(-c3ccc(N4CCOCC4)cc3)ccc2c1,u,3,3.5µM*,4,i,-20%
Oc1ccc(-c2c(-c3ccsc3)sc3ccccc23)cc1,11µM*,-13,u,-4,u,-43%
c1ccc(-c2nnc(CN3CCCc4ccccc43)o2)cc1,48%,-2,36%,5,i,4%
N#C/C(=C\c1ccc([N+](=O)[O-])cc1)c1ccccn1,5%,-20,61%,-1,i,-28%
CC(C)C1C(=O)N(Cc2cn(CCC3OCCCO3)nn2)CCS(=O)(=O)N1Cc1ccc(-c2ccc(Cl)cc2)cc1 (configuration not stated),-4%,-4,1%,6,u,-22%
COc1ccc(CNCCC(c2ccc(OC(C)C)cc2)C(C)C)cc1OC (configuration not stated),u,-1,32µM*,-9,x,16µM*
Cc1cc(C)n(-c2ccc(C(=O)Nc3ccc(C)c(S(=O)(=O)N4CCOCC4)c3)cc2)n1,u,-73*,u,-76*,x,-14%
C/C(=N\Nc1ncnc2sc(C)c(C)c12)c1ccccn1,-8%,-73*,0.28µM*,-94*,u,-88%
C=CCc1cccc2cc(C(=O)NCCc3c(C)[nH]c4c(C)cccc34)c(=O)oc12,1%,x,10%,x,i,3%
COc1ccc(C2=C(Nc3ccc(Br)c(C)c3)c3ccccc3C2=O)cc1,14µM*,x,-16%,x,u,-38%
C[C@@H]1C(=O)N(S(=O)(=O)c2ccccc2[N+](=O)[O-])[C@H]1c1ccc(-c2ccccc2)cc1,-7%,x,x,x,x,-4%
Cc1nc(-c2ccccc2)sc1CCNC(=O)c1ccco1,6%,x,2%,x,i,-1%
Cc1c(C(=O)Nc2nccs2)sc2nc(-c3cccs3)cc(C(F)(F)F)c12,-1%,0,25µM*,5,u,-37%
Cc1ccccc1C(=O)N1CCc2c(cnc(C)c2CNC(=O)c2ccc3c(c2)OCO3)C1,x,x,x,x,i,x
O=[N+]([O-])c1ccc(N/N=C/c2c[nH]c3ccccc23)cc1,u,-26,0%,-16,u,-21%
COc1cccc(N2C(N)=NC(N)=NC2(C)C)c1,-4%,1,18%,-1,i,-42%
